Inconclusive results are not listed. Active and inactive are the calls of the source. The calls were made as follows, unless noted: active = hit-call score of the fitted dose curve at least 0.9, where 1 is the maximum; inactive = score below 0.9.
Columns and labels:
[1] = molecular target: Glucocorticoid receptor (Homo sapiens) (UniProt P04150); assay: ATG_GR_TRANS: Attagene TRANS-FACTORIAL HepG2 Assay for human Glucocorticoid Receptor (GR) (AID 2282978; active = hit-call score of the fitted dose curve at least 0.9, where 1 is the maximum;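 also: activators score as hits since higher reporter transcript over DMSO is fitted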); conditions: HepG2 Attagene TRANS GR reporter, mRNA transcription
Sequence of Glucocorticoid receptor (Homo sapiens) (P04150 whole entry, looked up, the tested form may be a part): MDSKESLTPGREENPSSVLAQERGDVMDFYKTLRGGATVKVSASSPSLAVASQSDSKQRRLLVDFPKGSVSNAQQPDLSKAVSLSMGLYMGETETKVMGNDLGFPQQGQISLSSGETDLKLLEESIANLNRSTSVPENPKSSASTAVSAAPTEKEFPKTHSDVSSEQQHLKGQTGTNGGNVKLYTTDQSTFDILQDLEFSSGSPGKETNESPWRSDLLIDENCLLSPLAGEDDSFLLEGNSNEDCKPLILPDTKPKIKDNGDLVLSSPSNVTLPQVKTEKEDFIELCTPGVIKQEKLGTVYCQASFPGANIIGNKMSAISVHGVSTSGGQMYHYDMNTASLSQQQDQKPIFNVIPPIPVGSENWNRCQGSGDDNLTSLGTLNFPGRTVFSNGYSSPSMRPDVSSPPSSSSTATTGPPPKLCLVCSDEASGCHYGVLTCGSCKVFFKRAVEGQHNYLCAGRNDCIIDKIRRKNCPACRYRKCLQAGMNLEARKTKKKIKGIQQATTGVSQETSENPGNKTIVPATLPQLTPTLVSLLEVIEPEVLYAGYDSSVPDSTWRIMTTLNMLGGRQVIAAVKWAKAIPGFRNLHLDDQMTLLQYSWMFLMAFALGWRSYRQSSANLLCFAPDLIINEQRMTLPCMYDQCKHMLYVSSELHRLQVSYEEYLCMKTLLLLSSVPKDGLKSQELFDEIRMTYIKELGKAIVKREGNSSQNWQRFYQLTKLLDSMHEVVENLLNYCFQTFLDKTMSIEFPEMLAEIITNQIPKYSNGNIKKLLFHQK
In short: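 Reporter transcript levels, detected by fluorescence after RT-PCR and capillary electrophoresis, served as the endpoint. HepG2 cells bearing transfected GAL4-UAS reporters responsive to NR-GAL4 chimeras were incubated with compound 24 h; DMSO defined baseline.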

[2] = molecular target: Bile acid receptor (Homo sapiens) (UniProt Q96RI1); assay: ATG_FXR_TRANS: Attagene TRANS-FACTORIAL HepG2 Assay for Farnesoid X Receptor (FXR) (AID 2282979; active = hit-call score of the fitted dose curve at least 0.9, where 1 is the maximum;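 also: hits raise reporter mRNA above DMSO so AC50 marks FXR activation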); conditions: HepG2 Attagene TRANS FXR-GAL4 reporter transcription
Sequence of Bile acid receptor (Homo sapiens) (Q96RI1 whole entry, looked up, the tested form may be a part): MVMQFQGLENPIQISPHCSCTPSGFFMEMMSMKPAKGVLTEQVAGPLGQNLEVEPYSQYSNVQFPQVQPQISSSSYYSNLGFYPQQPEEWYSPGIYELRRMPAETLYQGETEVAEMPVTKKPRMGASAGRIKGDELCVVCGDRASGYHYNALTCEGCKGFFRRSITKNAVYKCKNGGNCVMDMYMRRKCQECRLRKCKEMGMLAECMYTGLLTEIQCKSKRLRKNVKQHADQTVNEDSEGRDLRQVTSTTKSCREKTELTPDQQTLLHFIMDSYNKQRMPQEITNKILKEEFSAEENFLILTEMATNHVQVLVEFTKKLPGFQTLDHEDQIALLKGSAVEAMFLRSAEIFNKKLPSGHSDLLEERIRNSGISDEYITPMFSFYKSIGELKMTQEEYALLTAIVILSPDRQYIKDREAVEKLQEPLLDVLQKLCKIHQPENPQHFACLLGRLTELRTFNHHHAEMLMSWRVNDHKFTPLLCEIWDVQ
In short: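 Reporter transcripts from transfected HepG2 cells were measured 24 h after dosing, using RT-PCR with capillary electrophoresis of 6-FAM-labelled fragments. The read-out reflects activity of exogenous FXR-Gal4 chimera on GAL4-UAS units, with induction relative to DMSO.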

[3] = molecular target: Oxysterols receptor LXR-alpha (Homo sapiens) (UniProt Q13133); assay: ATG_LXRa_TRANS: Attagene TRANS-FACTORIAL HepG2 Assay for human Liver X Receptor alpha (LXRa) (AID 2282980; active = hit-call score of the fitted dose curve at least 0.9, where 1 is the maximum); conditions: HepG2 Attagene TRANS reporter, LXRa transactivation
Sequence of Oxysterols receptor LXR-alpha (Homo sapiens) (Q13133 whole entry, looked up, the tested form may be a part): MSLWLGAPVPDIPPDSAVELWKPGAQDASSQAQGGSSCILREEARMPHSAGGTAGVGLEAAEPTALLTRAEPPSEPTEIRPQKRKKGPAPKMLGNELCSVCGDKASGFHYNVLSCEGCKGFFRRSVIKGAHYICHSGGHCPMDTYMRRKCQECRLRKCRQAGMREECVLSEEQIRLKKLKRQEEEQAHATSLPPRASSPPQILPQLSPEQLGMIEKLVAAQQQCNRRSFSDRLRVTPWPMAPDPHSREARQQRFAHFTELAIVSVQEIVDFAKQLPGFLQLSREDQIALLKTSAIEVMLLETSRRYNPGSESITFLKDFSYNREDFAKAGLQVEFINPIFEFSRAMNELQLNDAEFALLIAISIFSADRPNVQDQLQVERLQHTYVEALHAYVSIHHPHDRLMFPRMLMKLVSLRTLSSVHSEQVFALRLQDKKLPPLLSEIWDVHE
In short: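 Chemical-induced reporter mRNA measured by RT-PCR with fluorescent labelling and capillary electrophoresis after 24 h dosing of transiently transfected HepG2 cells expressing exogenous NR-Gal4 chimeras; increases scored against DMSO baseline.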

[4] = molecular target: Hepatocyte nuclear factor 4-alpha (Homo sapiens) (UniProt P41235); assay: ATG_HNF4a_TRANS: Attagene TRANS-FACTORIAL HepG2 Assay for human Hepatocyte Nuclear Factor 4 alpha (HNF4a) (AID 2282982; active = hit-call score of the fitted dose curve at least 0.9, where 1 is the maximum); conditions: HepG2 HNF4a transactivation reporter, mRNA readout
Sequence of Hepatocyte nuclear factor 4-alpha (Homo sapiens) (P41235 whole entry, looked up, the tested form may be a part): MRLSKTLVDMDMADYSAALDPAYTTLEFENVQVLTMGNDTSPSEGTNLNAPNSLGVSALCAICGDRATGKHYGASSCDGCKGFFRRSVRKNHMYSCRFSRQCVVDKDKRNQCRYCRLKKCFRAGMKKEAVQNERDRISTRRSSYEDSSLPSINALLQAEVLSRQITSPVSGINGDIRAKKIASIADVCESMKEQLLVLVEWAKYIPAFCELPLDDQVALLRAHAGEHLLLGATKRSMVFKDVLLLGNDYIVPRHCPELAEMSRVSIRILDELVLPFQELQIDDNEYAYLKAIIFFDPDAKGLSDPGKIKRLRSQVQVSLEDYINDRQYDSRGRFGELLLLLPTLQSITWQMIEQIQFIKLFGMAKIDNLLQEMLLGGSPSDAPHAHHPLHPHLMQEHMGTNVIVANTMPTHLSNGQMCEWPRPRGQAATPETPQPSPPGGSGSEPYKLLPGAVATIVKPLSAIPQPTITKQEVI
In short: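 HepG2 cells transiently transfected with HNF4a-Gal4 chimera and GAL4-UAS reporter units, dosed for 24 h. Reporter mRNA measured by RT-PCR, fluorescent primer extension and capillary electrophoresis; gain-of-signal fitted relative to DMSO.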

[5] = ATG_M_06_TRANS: Attagene TRANS-FACTORIAL HepG2 Assay for M06 Transcription Factor (Internal Marker) (AID 2282983; active = hit-call score of the fitted dose curve at least 0.9, where 1 is the maximum); conditions: HepG2 Attagene TRANS M06 internal marker reporter
In short: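 Cells: HepG2, transient multi-reporter transfection. Exposure: 24 h. Detection: RT-PCR, 6-FAM labelling, HpaI digestion (2 h, 37 °C), capillary electrophoresis. Baseline: DMSO.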

[6] = ATG_M_32_TRANS: Attagene TRANS-FACTORIAL HepG2 Assay for M32 Transcription Factor (Internal Marker) (AID 2282984; active = hit-call score of the fitted dose curve at least 0.9, where 1 is the maximum;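 also: transcript level of a background control reporter unit measured by RT-PCR and capillary electrophoresis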); conditions: HepG2 Attagene TRANS M32 internal marker reporter
In short: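 HepG2 cells transiently transfected with GAL4-UAS reporter units, dosed for 24 hours. Reporter mRNA quantified by RT-PCR, 6-FAM labelling, HpaI digestion and capillary electrophoresis; internal-marker signal fitted upward relative to DMSO.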

[7] = molecular target: Transcriptional activator Myb (Homo sapiens) (UniProt P10242); assay: ATG_Myb_CIS: Attagene CIS-FACTORIAL HepG2 Assay for human Myeloblastosis (Myb) Proto-Oncogene Transcription Factor (AID 2282986); conditions: HepG2 Attagene CIS-FACTORIAL Myb reporter transcription; actives raise or lower the signal
Sequence of Transcriptional activator Myb (Homo sapiens) (P10242 whole entry, looked up): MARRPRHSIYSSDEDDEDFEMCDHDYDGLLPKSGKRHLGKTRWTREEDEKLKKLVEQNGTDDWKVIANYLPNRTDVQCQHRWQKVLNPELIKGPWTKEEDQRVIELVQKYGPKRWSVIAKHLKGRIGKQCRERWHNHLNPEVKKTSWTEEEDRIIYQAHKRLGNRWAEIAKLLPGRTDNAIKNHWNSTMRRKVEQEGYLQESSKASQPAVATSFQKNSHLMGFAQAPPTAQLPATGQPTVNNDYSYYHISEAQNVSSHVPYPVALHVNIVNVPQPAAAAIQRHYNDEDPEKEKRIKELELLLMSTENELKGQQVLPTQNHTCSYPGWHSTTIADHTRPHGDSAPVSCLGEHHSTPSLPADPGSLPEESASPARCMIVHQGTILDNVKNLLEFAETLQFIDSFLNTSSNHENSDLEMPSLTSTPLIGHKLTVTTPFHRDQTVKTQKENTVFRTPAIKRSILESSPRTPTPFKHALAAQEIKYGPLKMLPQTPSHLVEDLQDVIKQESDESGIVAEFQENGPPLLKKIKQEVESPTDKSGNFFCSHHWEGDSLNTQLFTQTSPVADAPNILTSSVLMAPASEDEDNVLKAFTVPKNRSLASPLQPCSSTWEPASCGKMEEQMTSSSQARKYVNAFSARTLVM
In short: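 Transiently transfected HepG2 cells, treated 24 h. Reporter mRNA quantified by RT-PCR/capillary electrophoresis; bidirectional fit relative to DMSO.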

[8] = molecular target: Nuclear respiratory factor 1 (Homo sapiens) (UniProt Q16656); assay: ATG_NRF1_CIS: Attagene CIS-FACTORIAL HepG2 Assay for human Nuclear Respiratory Factor 1 (NRF1) Orphan Gene (AID 2282987); conditions: HepG2 NRF1 cis-element reporter, Attagene multiplex; actives raise or lower the signal
Sequence of Nuclear respiratory factor 1 (Homo sapiens) (Q16656 whole entry, looked up, the tested form may be a part): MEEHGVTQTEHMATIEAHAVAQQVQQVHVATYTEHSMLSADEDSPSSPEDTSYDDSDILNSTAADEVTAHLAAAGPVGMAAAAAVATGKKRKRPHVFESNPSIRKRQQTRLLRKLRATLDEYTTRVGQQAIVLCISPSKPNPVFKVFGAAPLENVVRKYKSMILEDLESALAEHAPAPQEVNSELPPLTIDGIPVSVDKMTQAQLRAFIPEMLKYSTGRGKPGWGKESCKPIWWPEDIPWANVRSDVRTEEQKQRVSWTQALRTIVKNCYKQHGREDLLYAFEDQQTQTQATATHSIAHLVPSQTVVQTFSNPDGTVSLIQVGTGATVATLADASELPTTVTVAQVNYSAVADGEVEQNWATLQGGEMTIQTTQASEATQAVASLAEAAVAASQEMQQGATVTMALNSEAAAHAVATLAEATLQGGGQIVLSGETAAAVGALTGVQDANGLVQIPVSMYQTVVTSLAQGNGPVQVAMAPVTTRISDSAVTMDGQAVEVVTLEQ
In short: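 Cells (HepG2, transient MRTU transfection) are exposed to compound for 24 h, then RNA isolated and reporter mRNA amplified and fluorescently labelled. Fragments are separated by capillary electrophoresis; signal change is fitted bidirectionally relative to DMSO.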

[9] = ATG_NFI_CIS: Attagene CIS-FACTORIAL HepG2 Assay for human Nuclear Factor I (NFI) (AID 2282989); conditions: HepG2 cis-regulatory reporter, NFI response element transcription; actives raise or lower the signal
In short: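 Read-out: reporter mRNA via RT-PCR plus capillary electrophoresis with fluorescence detection. Transiently transfected HepG2 (endogenous TF activity on cis promoters), 24 h compound exposure; gain or loss of signal fitted against DMSO.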

[10] = molecular target: Myc proto-oncogene protein (Homo sapiens) (UniProt P01106); assay: ATG_Myc_CIS: Attagene CIS-FACTORIAL HepG2 Assay for human Myelocytomatosis (Myc) Proto-Oncogene Transcription Factor (AID 2282990); conditions: HepG2, Attagene cis-reporter transcription factor activity; actives raise or lower the signal
Sequence of Myc proto-oncogene protein (Homo sapiens) (P01106 whole entry, looked up): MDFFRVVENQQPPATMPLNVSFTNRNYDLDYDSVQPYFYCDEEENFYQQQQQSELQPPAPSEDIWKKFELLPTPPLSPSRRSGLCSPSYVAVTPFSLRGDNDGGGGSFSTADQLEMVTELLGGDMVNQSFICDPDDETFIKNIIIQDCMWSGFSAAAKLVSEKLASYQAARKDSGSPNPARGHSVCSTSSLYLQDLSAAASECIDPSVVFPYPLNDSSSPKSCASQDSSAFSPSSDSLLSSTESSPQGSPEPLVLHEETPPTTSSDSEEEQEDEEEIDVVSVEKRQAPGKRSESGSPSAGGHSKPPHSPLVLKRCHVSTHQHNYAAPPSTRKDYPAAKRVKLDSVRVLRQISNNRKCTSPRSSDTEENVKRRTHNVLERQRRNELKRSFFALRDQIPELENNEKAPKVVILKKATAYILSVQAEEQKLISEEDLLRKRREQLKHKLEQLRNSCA
In short: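 Transiently transfected HepG2 cells bearing cis-promoter reporter units for endogenous transcription factors; 24 h exposure. Reporter mRNA measured by RT-PCR, 6-FAM primer extension, HpaI cut and capillary electrophoresis; bidirectional fit relative to DMSO.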

[11] = ATG_NF_kB_CIS: Attagene CIS-FACTORIAL HepG2 Assay for human Nuclear Factor Kappa B (NF-kB) (AID 2282991); conditions: HepG2 Attagene cis-factorial NF-kB reporter mRNA; actives raise or lower the signal
In short: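 Measures mRNA induction of an NF-kB-responsive cis-element reporter in HepG2 cells transfected with multiple reporter units, sampled 24 h post-dosing; quantified by fluorescence after RT-PCR and capillary electrophoresis, fitted for activation or inhibition against DMSO.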

[12] = ATG_NRF2_ARE_CIS: Attagene CIS-FACTORIAL HepG2 Assay for human Nuclear Factor Erythroid 2 Related Factor 2 (NFR2) response to Antioxidant Response Elements (ARE) (AID 2282992); conditions: HepG2 Attagene ARE/NRF2 reporter, transcription factor activity; actives raise or lower the signal;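 as to AC50: reporter mRNA level measured by RT-PCR and capillary electrophoresis fluorescence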
In short: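 Cis-factorial assay: transfected HepG2 reporter library, 24 h dosing, mRNA readout via RT-PCR/CE; DMSO-referenced bidirectional analysis.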

[13] = ATG_Oct_MLP_CIS: Attagene CIS-FACTORIAL HepG2 Assay for human Octamer-Binding Transcription Factor (Oct) (AID 2282993); conditions: HepG2 Attagene cis-factorial Oct reporter, mRNA; actives raise or lower the signal
In short: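 Read-out: reporter mRNA via RT-PCR plus capillary electrophoresis of 6-FAM-labelled fragments. Transiently transfected HepG2, 24 h exposure, endogenous TF activity on cis elements. Gain or loss of signal fitted relative to DMSO.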

[14] = molecular target: Cellular tumor antigen p53 (Homo sapiens) (UniProt P04637); assay: ATG_p53_CIS: Attagene CIS-FACTORIAL HepG2 Assay for human p53 Transcription Factor (AID 2282994); conditions: HepG2 p53 cis-element reporter, Attagene mRNA; actives raise or lower the signal
Sequence of Cellular tumor antigen p53 (Homo sapiens) (P04637 whole entry, looked up): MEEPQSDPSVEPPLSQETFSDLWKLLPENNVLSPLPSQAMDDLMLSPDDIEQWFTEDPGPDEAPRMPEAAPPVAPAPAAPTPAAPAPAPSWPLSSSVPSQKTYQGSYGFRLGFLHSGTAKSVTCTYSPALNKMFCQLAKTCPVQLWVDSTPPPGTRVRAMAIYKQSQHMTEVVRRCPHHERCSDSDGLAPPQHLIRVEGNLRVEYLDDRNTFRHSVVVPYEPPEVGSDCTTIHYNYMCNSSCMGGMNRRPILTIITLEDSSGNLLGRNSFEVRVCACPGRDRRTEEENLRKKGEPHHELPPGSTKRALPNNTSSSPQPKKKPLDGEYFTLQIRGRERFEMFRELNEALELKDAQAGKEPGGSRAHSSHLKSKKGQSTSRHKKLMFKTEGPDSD
In short: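 Using HepG2 hepatoma cells carrying cis-acting multiplexed reporters, mRNA induction is detected after a 24 h exposure. Gain- and loss-of-signal responses are fitted relative to DMSO-treated cells.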

[15] = molecular target: Oxysterols receptor LXR-beta (Homo sapiens) (UniProt P55055); assay: ATG_LXRb_TRANS: Attagene TRANS-FACTORIAL HepG2 Assay for human Liver X Receptor beta (LXRb) (AID 2282981; active = hit-call score of the fitted dose curve at least 0.9, where 1 is the maximum); conditions: HepG2 Attagene TRANS GAL4-LXRb reporter, mRNA
Sequence of Oxysterols receptor LXR-beta (Homo sapiens) (P55055 whole entry, looked up, the tested form may be a part): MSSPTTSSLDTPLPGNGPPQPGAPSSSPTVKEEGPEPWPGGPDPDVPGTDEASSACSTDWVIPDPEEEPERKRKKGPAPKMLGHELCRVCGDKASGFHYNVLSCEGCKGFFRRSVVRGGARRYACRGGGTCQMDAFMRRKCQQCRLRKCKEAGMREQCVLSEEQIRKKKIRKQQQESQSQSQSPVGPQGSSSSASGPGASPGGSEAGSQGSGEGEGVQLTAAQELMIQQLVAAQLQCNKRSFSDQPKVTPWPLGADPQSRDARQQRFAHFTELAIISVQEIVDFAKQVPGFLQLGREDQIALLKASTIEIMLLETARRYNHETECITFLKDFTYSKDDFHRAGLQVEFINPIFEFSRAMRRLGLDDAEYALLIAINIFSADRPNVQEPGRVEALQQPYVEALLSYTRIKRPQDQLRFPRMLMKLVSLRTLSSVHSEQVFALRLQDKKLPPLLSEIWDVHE
In short: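 HepG2 cells transiently transfected with GAL4-UAS reporter units for chimeric NR-Gal4 proteins, dosed for 24 h. Reporter transcripts measured by RT-PCR and capillary electrophoresis; gain-of-signal fitting relative to DMSO.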

[16] = molecular target: Nuclear receptor subfamily 4 group A member 2 (Homo sapiens) (UniProt P43354); assay: ATG_NURR1_TRANS: Attagene TRANS-FACTORIAL HepG2 Assay for human Nuclear Receptor Related Protein 1 (NURR1) (AID 2282985; active = hit-call score of the fitted dose curve at least 0.9, where 1 is the maximum); conditions: HepG2 Attagene TRANS reporter, mRNA readout
In short: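 HepG2 cells transiently transfected with NURR1-Gal4 chimera and GAL4-UAS reporter units; after 24 hr compound exposure, reporter mRNA quantified by RT-PCR and capillary electrophoresis; gain of signal fitted against DMSO.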

[17] = BSK_3C_TissueFactor: BioMAP Diversity Plus: 3C Assay for Tissue Factor Biomarker Activity (AID 2282997); conditions: BioMAP 3C HUVEC, tissue factor biomarker readout; actives raise or lower the signal
In short: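 Dosing of human umbilical vein endothelial cells preceded a 24 h incubation. Tissue Factor was then read by ELISA, with increases and decreases both scored relative to DMSO controls.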

[18] = BSK_3C_uPAR: BioMAP Diversity Plus: 3C Assay for Urokinase-type plasminogen activator receptor (uPAR) Biomarker Activity (AID 2282998); conditions: BioMAP 3C HUVEC, uPAR biomarker ELISA; actives raise or lower the signal
In short: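 HUVEC primary cells; 24 h post-dose; uPAR by ELISA; gain or loss of signal fitted bidirectionally vs DMSO baseline.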

[19] = BSK_3C_VCAM1: BioMAP Diversity Plus: 3C Assay for Vascular cell adhesion molecule 1 (VCAM1) Biomarker Activity (AID 2282999); conditions: BioMAP 3C HUVEC, VCAM1 ELISA, cytokine-stimulated; actives raise or lower the signal
In short: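 Human umbilical vein endothelial cells (3C system), biomarker read by ELISA 24 h after dosing; bidirectional fit against DMSO baseline. Cytotoxicity tracked by SRB total-protein staining in parallel cultures at biomarker time.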

[20] = BSK_4H_Eotaxin3: BioMAP Diversity Plus: 4H Assay for Eotaxin 3 Biomarker Activity (AID 2283000); conditions: primary human endothelial cells (HUVEC); actives raise or lower the signal;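 also: CCL26 protein level quantified by ELISA in parallel with SRB cytotoxicity check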
In short: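 Human umbilical vein endothelial cells (BSK_4H system) dosed with test chemical; Eotaxin-3 (CCL26) measured by ELISA 24 h after dosing. Bidirectional curve fitting relative to DMSO negative control as baseline.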

Measured: AC50

Cc1ccc(S(N)(=O)=O)cc1
not listed: [15] | [16] | [17] | [18] | [19] | [20]
inactive: all other assays above

Cc1ncc[nH]1
not listed: [16] | [17] | [18] | [19] | [20]
inactive: all other assays above

C=C1CC[C@H](O)C/C1=C/C=C1\CCC[C@]2(C)[C@@H]([C@H](C)/C=C/[C@H](C)C(C)C)CC[C@@H]12
active: [11] 44.5 µM | [12] 27 µM
not listed: [4] | [15] | [16] | [17] | [18] | [19] | [20]
inactive: all other assays above

C[C@H]1C[C@@H](O)CC(C)(C)C1
not listed: [5] | [17] | [18] | [19] | [20]
inactive: all other assays above

CCCCCCCCCCCCN1CCCCCC1=O
active: [12] 10.9 µM
not listed: [6] | [16] | [17] | [18] | [19] | [20]
inactive: all other assays above

CC(=O)O[C@H]1C[C@@H]2CC[C@@]1(C)C2(C)C
not listed: [4] | [16] | [17] | [18] | [19] | [20]
inactive: all other assays above

Cc1cc(CCC(=O)OCCOCCOCCOC(=O)CCc2cc(C)c(O)c(C(C)(C)C)c2)cc(C(C)(C)C)c1O
active: [18] 17.8 µM
not listed: [8] | [12] | [15]
inactive: all other assays above

FC(F)(F)COCC(F)(F)F
not listed: [3] | [4] | [16] | [17] | [18] | [19] | [20]
inactive: all other assays above
